Source: PubChem BioAssay AID504332 (National Center for Advancing Translational Sciences (NCATS), 2011)
Values joined by “and” are separate entries in the source; they are usually repeats but may differ in a detail not shown here. Identical values can stand only once. The whole screen tested about 350,000 compounds, of which about 31,000 (8.9%) were called active. Entries that show only a call come without a potency. About 15% were inconclusive and are not listed. Calls follow the shape of the dose curve; as a rule, active = well fitted inhibition curve with a large enough effect; inconclusive = small, poorly fitted or top-dose-only effect; inactive = no such curve, though single readings can be large or run the other way. Only a selection was taken, and actives are over-represented in it overall. Where a structure was tested more than once in an assay, its records may differ in their call.

molecular target: Histone-lysine N-methyltransferase EHMT2 (Homo sapiens) (UniProt Q96KQ7); assay: qHTS Assay for Inhibitors of Histone Lysine Methyltransferase G9a; settings: G9a H3K9 monomethylation, AlphaScreen, 2 h; series mostly up to 59 µM; also: nearly all actives have a fitted effect of over 75% in size
Method in brief: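 Using a bead-based AlphaScreen, monomethylated H3K9 product from 2 h room-temperature reactions (G9a 20 nM, peptide 500 nM, SAM 20 uM) was detected with 0.5 ug/mL rabbit anti-H3K9me1 antibody.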
Potency is read from the fitted curve at half-maximal effect.

Sequence of Histone-lysine N-methyltransferase EHMT2 (Homo sapiens) (Q96KQ7 913-1193 limits assumed): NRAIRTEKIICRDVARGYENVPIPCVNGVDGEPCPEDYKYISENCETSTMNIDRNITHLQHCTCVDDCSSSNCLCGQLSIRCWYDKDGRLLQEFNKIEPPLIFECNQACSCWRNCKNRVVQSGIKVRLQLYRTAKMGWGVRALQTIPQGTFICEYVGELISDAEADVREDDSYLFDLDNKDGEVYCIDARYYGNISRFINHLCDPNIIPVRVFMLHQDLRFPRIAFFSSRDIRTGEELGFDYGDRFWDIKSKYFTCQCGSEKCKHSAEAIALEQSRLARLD

| SMILES | activity, negative = inhibition | Potency |
| --- | --- | --- |
| COc1ccc(CC(=O)NCC(=O)N/N=C/c2cc(Br)ccc2OC)cc1 |  | inactive |
| CC1CCCCN1S(=O)(=O)c1ccc(F)c(C(=O)Nc2ccccc2C(F)(F)F)c1 (stereo not drawn) |  | inactive |
| COC(=O)c1ccc(COC(=O)c2cnc(Cl)c(Cl)c2)cc1 |  | inactive |
| C/C(=N\OC(=O)c1ccccc1)c1c(C)nc2cc(C)ccn12 |  | 50.1 µM (active) |
| CN(C(=O)COC(=O)Cn1cnc2c1c(=O)n(C)c(=O)n2C)C1(C#N)CCCCC1 | 24% [at 12.7 µM] (inactive) |  |
| CCOc1ccccc1N(CC)C(=O)Nc1cn(C)c(=O)c2ccccc12 |  | inactive |
| Cc1ccc(CNC(=O)c2cc(-c3ccccc3C)n(CC3CC(c4cccc([N+](=O)[O-])c4)=NO3)n2)cc1 (stereo not drawn) | -36.4% [at 2.33 µM] (inactive) |  |
| CC1(C)SC2c3ccccc3C(=O)N2[C@@H]1C(=O)NCc1ccco1 (stereo partly drawn) |  | inactive |
| Cc1cccc(CC(=O)N2CC(=O)Nc3ccc(F)cc3C2c2ccccc2)c1 (stereo not drawn) |  | inactive |
| CCc1ccc(CNC(=O)C2CCN(c3nnc(C)c4c(C)n(-c5ccc(C)cc5)nc34)CC2)cc1 |  | inactive |
| CCOC(=O)/C=C/C(=O)OCC(=O)NC(c1ccccc1)c1ccccc1 |  | inactive |
| CCS(=O)(=O)c1ccc(-c2cccc(NC(=O)c3ccc(Br)o3)c2)nn1 |  | inactive |
| Cc1ccc(C(=O)OCC(=O)Nc2ccc(Cl)cn2)cc1S(=O)(=O)N1CCOCC1 | -29% [at 102 µM] (inactive) |  |
| Cc1ccn2c(=O)c(NC(=O)c3cccc4ccccc34)c(C)nc2c1 |  | inactive |
| Cc1ccc(Cl)c(OCC(=O)N(C)CC(=O)Nc2ccc(N3CCOCC3)cc2)c1 | 10.6% [at 0.501 µM] (inactive) |  |
| CCCc1c(C(=O)N/N=C(\C)CCc2ccc(OC)cc2)nnn1-c1nonc1N |  | inactive |
| COc1ccc(CNC(=O)CSc2nc3ccccc3nc2Cc2ccccc2)cc1 |  | inactive |
| CCn1c(=O)c2ccccc2n(CC(=O)N2CCCc3ccccc32)c1=O | -7.66% [at 0.501 µM] (inactive) |  |
| CCCCN(C)S(=O)(=O)c1ccc(C(=O)Nc2sc3c(c2C(N)=O)CC(C)(C)NC3(C)C)cc1 |  | inactive |
| Cn1c(=O)c2c(nc(SCC(=O)Nc3ccc(F)cc3)n2Cc2ccccc2)n(C)c1=O |  | inactive |
| Cc1ccc(CCNC(=O)c2ccc(CS(=O)(=O)Cc3cccc(C)c3)o2)cc1 |  | inactive |
| CCC(=O)Nc1cccc(C(=O)OCc2cc(=O)n3nc(CC)sc3n2)c1 | -1.91% [at 12.7 µM] (inactive) |  |
| CCc1ccccc1N1C(=O)CN(S(=O)(=O)CC)CC1(C)C(=O)NC1CCCCC1 (stereo not drawn) |  | inactive |

| SMILES | activity, negative = inhibition | Potency |
| --- | --- | --- |
| CCCCN(C)C(=O)C1CCN(Cc2ccccn2)CC1 |  | 5.62 µM (active) |
| CCN(CC)c1ccc(C(=O)NNC(=O)CCc2nc3ccccc3c(=O)[nH]2)cc1 |  | inactive |
| C/C(=N\NC(=S)NC1CCCCC1)c1ccc(C)o1 |  | 50.1 µM (active) |
| CCOc1cc(/C=C2/C(=N)N3OC(C)=CC3=NC2=O)ccc1OC |  | inactive |
| CC(C)(C)NC(=O)CSc1nnc(NC(=O)CCc2ccccc2)s1 |  | inactive |
| O=C(NNC(=S)NCc1ccco1)C(c1ccccc1)c1ccccc1 |  | inactive |
| COc1cccc(OCc2nnc3n2N=C(c2ccccc2)C(CC(=O)O)S3)c1 (stereo not drawn) |  | 44.7 µM (active) |
| CCC(C)Sc1nc2c(c(=O)[nH]c(=O)n2C)n1CC(O)COc1cccc2ccccc12 (stereo not drawn) |  | 7.94 µM (active) |
| CCOc1ccc(N(CC)S(=O)(=O)N2CCCC(C(=O)NCc3ccc(Cl)cc3)C2)cc1 (stereo not drawn) |  | inactive |
| Cc1ccc(OCc2nc3ccccc3n2C)cc1 | 4.42% [at 0.501 µM] (inactive) |  |
| Cc1cccc(CSc2nc3c(c(=O)n2C)SCC3)c1 |  | 50.1 µM (active) |
| CS(=O)(=O)c1sc2nc(-c3ccccc3)cc(-c3ccccc3)c2c1N |  | inactive |
| CC(=O)Nc1ccc(OCC(O)CN2CCN(c3ccccc3Cl)CC2)cc1 (stereo not drawn) |  | inactive |
| COc1ccc(C(=O)Nc2ccc(N3CCC(C)CC3)cc2)cc1Br |  | inactive |
| CCOC(=O)C1CCN(C(=O)COc2cccc3ccccc23)CC1 | 9.04% [at 12.7 µM] (inactive) |  |
| Cc1ccc(S(=O)(=O)N2CCC(C(=O)OCC(=O)N(C)c3ccccc3)CC2)cc1C |  | inactive |
| CCOC(=O)Nc1sc(C(=O)N(C)C)c(C)c1C(=O)OCC | 27.3% [at 102 µM] (inactive) |  |
| N#CCC(=O)Nc1ccc(C(=O)OCC(=O)Nc2sc3c(c2C#N)CCCC3)cc1 |  | 50.1 µM (active) |
| CCOc1ccc(CNC(=O)c2cccc(Nc3nc4ccccc4n4nnnc34)c2)cc1OC |  | inactive |
| O=C(c1ccc2c(c1)N(Cc1ccc(F)cc1)C(=O)c1ccccc1S2(=O)=O)N1CCN(c2ccccn2)CC1 |  | inactive and 22.4 µM (active) |
| COc1cc(Cl)c(NC(=O)CC(C)S(=O)(=O)c2cc3c(cc2C)NC(=O)CO3)c(OC)c1 (stereo not drawn) |  | inactive |
| CC(C)CN(Cc1c(O)ccc2c(=O)c(-c3ccccc3)coc12)CC(C)C |  | inactive |
| Cc1ccc(CNC(=O)Cn2c(=O)ccc3cc(S(=O)(=O)N4CCCC4)ccc32)cc1 |  | inactive |

| SMILES | activity, negative = inhibition | Potency |
| --- | --- | --- |
| O=S(=O)(c1ccc(-c2ccno2)s1)N1CCCCC1 |  | inactive |
| Cc1ccc(Cl)cc1N1CCN(C(=O)c2cccn3c(=O)c4cc(Cl)ccc4nc23)CC1 |  | inactive |
| CCCCn1c(N)c(N(CC(C)C)C(=O)c2cccc(S(=O)(=O)N3CCN(C(C)=O)CC3)c2)c(=O)[nH]c1=O |  | inactive |
| Cc1ccc(-n2nc(-c3ccco3)cc2C(=O)NCc2cccnc2)cc1 |  | 2.51 µM (active) |
| CCOc1ccc(CCNC(=O)c2c(C)oc3ncn(C)c(=O)c23)cc1 |  | inactive |
| COc1ccc(S(=O)(=O)N(C)CC(=O)N2CCCC2)cc1Cl |  | inactive |
| CC(=O)NC(Cc1ccccc1)C(=O)NC1CCN(c2ncccc2[N+](=O)[O-])CC1 (stereo not drawn) |  | inactive |
| CCCn1c(=O)c2[nH]c(-c3ccc(OCC(=O)NCCN)cc3)nc2n(CCC)c1=O | 32.3% [at 12.7 µM] (inactive) | 14.1 µM (active) |
| CN1CCN(c2ncc3c(n2)CC(c2ccccc2F)CC3=O)CC1 (stereo not drawn) |  | inactive |
| FC(F)(F)c1ccc2nnc(-c3c(Cl)cccc3Cl)n2c1 |  | 44.7 µM (active) |
| C=CCn1c(SCc2ccc(C(=O)NCCO)cc2)nc2ccccc2c1=O | -5.22% [at 102 µM] (inactive) |  |
| COc1ccc(OC)c(NC(=O)CSC2=Nc3ccccc3C3=NC(CC(=O)NCCc4ccccc4)C(=O)N23)c1 (stereo not drawn) |  | inactive |
| CSc1nc(-c2ccccc2Cl)nc2c1Cc1c(CO)cnc(C)c1O2 |  | inactive |
| CCOC(=O)c1c(C)n(S(=O)(=O)c2ccc(C)cc2C)c2ccc(NS(=O)(=O)c3ccc(C)cc3C)cc12 |  | inactive |
| CCN1CCN(C(=O)CSc2ccc(C)cc2)CC1 | 8.84% [at 102 µM] (inactive) |  |
| Cc1ccc(CSCC(=O)N(C)CC(=O)Nc2ccc(C)cc2)cc1 | -0.261% [at 102 µM] (inactive) |  |
| CCN(C(=O)CSc1nc(N)cc(=O)[nH]1)C1CCS(=O)(=O)C1 (stereo not drawn) | 6.8% [at 12.7 µM] (inactive) |  |
| Nc1ccn(CC(=O)N2CCN(c3ccccn3)CC2)c(=O)n1 | -0.804% [at 0.501 µM] (inactive) |  |
| CCn1cc(CN2CCC(n3nccc3NC(=O)CCCc3ccccc3)CC2)c(C)n1 |  | inactive |
| CN(C(=O)COC(=O)c1nc(Cl)ccc1Cl)C1CCS(=O)(=O)C1 (stereo not drawn) |  | inactive |
| O=C(NCC(c1ccc(Cl)cc1)N1CCOCC1)c1ccccc1F (stereo not drawn) |  | inactive |
| Cc1ccc(C)c(NC(=O)C2CCCN(S(=O)(=O)c3cn(C)cn3)C2)c1 (stereo not drawn) |  | inactive |
| C=CCN1C(=O)C(Cc2ccc(OCC)cc2)SC1=Nc1ccc(C(=O)O)cc1 (stereo not drawn) |  | inactive |

| SMILES | activity, negative = inhibition | Potency |
| --- | --- | --- |
| CCN(C(=O)Cc1c(C(=O)O)n(CC)c2ccccc12)c1ccccc1C | 26.7% [at 0.501 µM] (inactive) |  |
| COc1cccc(C(=O)c2sc3nc(-c4ccccc4)cc(C(F)(F)F)c3c2N)c1 |  | inactive |
| CCc1ccc(NC(=O)Cn2c(=O)n(CCC(=O)NCc3ccc4c(c3)OCO4)c(=O)c3ccccc32)cc1 |  | inactive |
| Cc1ccc(S(=O)(=O)NCCC(=O)OCC(=O)N(C)c2ccccc2)cc1 |  | inactive |
| O=c1c(-c2ccccc2)cnc2n1CCS2 | 20.8% [at 12.7 µM] (inactive) |  |
| CCCn1c(NCc2ccccc2F)nc2ccccc21 |  | inactive |
| C[N+]1(CC(O)COc2ccccc2)CCN(C(=O)c2ccc([N+](=O)[O-])cc2)CC1 (stereo not drawn) |  | 6.31 µM (active) |
| Cc1ccc(-n2cnc3cc(C(=O)NCCC4=CCCCC4)ccc32)cc1Cl |  | inactive |
| COC(=O)/C=C\C(=O)Nc1cccc([N+](=O)[O-])c1 |  | 1.41 µM (active) |
| COc1ccc(OC)c(CCNC(=O)CCCn2c(=O)c3cccn3c3cccnc32)c1 |  | inactive |
| COc1ccc(-c2nn(CC(=O)NC3CCCC3)c3c2cnc2ccc(F)cc23)cc1 |  | inactive |
| c1ccc(-c2noc(-c3cccs3)n2)nc1 |  | inactive |
| CC(=O)c1c(C)oc2ccc(NS(=O)(=O)c3ccc(C(=O)O)cc3)cc12 |  | inactive |
| COc1ccc(OC)c(-c2noc(N3CCN(c4cc(Cl)ccc4C)CC3)n2)c1 |  | inactive |
| Cc1ccc(C)c(N2CCN(S(=O)(=O)c3ccc4c(c3)C(C(C)C)C(=O)N4)CC2)c1 (stereo not drawn) |  | inactive |
| Cc1ccc(CC(=O)Nc2ccc(OC(F)F)c(Cl)c2)cc1C |  | inactive |
| Cn1c(SCc2ccc(F)cc2)nnc1-c1ccncc1 |  | inactive |
| O=C1C(Cl)=C(N2CCOCC2)C(=O)N1c1ccccc1 | 3.23% [at 2.33 µM] (inactive) |  |
| COc1ccc(CN2CCCC(CNC(=O)c3ccc(F)cc3)C2)cc1OC (stereo not drawn) |  | inactive |
| COC(=O)C(C)Sc1nc2c(c(=O)n(C)c(=O)n2C)n1Cc1cccc(C)c1 (stereo not drawn) |  | 20 µM (active) |
| COc1ccc(NC(=O)c2ccc3oc(=O)c(S(=O)(=O)c4ccc(F)cc4)cc3c2)c(OC)c1 |  | inactive |
| COCCNC(=O)CSc1nc(-c2ccccc2)[nH]c1-c1ccc(C)cc1 |  | inactive |
| NS(=O)(=O)c1ccc(Nc2nc(-c3ccccc3)cs2)cc1 |  | 44.7 µM (active) |
